Reference: PubChem BioAssay (NCATS)
Results filed as inconclusive are left out. Calls of active or inactive are those of the source. Unless noted, the call rests on the fitted dose curve; in most records, active means well fitted curve in either direction with a large enough effect (not every such curve was filed as active); inconclusive means small, poorly fitted or top-dose-only effect, or another doubt; inactive means flat fitted curve, though single readings scatter.

Tests used:
[1] = target: Mitogen-activated protein kinase 10 (Mus musculus) (UniProt Q61831); assay: JNK3 AlphaScreen Assay (AID 530);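 further: kinase came from lysate of stimulated human HepG2 cells; signal reports phosphorylation of biotinylated GST-cJun 1-79 at Ser73 with 10 µM ATP; series mostly up to about 57 µM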
In short: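 Kinase buffer: 20 mM Tris-HCl pH 7.6, 10 mM MgCl2, 1 mM DTT, 0.1 mM Na3VO4, 0.01% Tween-20; ATP 10 uM. Substrate biotin-GST-cJun(1-79), enzyme from activated HepG2 lysates. Detection by Ser73 phospho-antibody AlphaScreen.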

[2] = target: 3',5'-cyclic-AMP phosphodiesterase 4B (Homo sapiens) (UniProt Q07343); assay: qHTS Assay for Inhibitors of PDE-IV (AID 607; active means well fitted activation curve with a large enough effect in the main read-out, with a control signal flat, not every such curve was filed as active)
Sequence of 3',5'-cyclic-AMP phosphodiesterase 4B (Homo sapiens) (Q07343 whole entry, looked up): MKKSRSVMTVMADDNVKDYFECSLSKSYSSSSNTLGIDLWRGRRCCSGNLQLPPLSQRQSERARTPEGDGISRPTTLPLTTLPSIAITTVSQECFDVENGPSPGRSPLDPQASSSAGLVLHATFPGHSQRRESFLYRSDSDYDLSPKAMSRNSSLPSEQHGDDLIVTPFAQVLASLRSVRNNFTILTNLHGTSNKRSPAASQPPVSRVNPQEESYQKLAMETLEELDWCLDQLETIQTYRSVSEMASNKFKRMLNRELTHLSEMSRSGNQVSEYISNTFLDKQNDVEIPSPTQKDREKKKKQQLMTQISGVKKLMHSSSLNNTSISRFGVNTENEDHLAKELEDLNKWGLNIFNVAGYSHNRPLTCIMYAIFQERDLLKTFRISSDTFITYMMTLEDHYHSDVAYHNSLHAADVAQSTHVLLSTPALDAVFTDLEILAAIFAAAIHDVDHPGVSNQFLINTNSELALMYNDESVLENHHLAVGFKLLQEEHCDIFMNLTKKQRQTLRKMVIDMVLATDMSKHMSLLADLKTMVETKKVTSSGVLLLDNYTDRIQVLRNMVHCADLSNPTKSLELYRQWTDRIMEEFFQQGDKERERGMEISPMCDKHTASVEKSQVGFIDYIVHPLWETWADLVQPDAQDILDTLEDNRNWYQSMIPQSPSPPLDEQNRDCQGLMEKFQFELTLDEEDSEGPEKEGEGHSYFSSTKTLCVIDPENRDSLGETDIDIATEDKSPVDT
In short: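 ACTOne HEK293 cells carry a modified cAMP-gated CNG channel and express endogenous PDE4; plated 1000 cells/well, compounds up to 22.9 uM final. Membrane-potential dye fluorescence (ex 535/em 590) was read; parental cells received 10 uM forskolin + 100 uM RO 20-1724.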

SMILES | outcome [1] | outcome [2]
CCCCNC(=O)C(c1ccc(OCC(=O)OC)c(C(=O)OC)c1)N(CCC1=CCCCC1)C(=O)CCCCCN1C(=O)NC(c2ccc(-c3ccccc3)cc2)C(C(=O)OCc2ccccc2)=C1C (stereo not drawn) | inactive | 
COC(=O)[C@@]1(Cc2ccc(F)cc2)[C@H]2c3cc(C(=O)N(C)C)n(Cc4ccc(OC(F)(F)F)cc4)c3C[C@H]2CN1C(=O)c1ccccc1 | inactive | inactive
COC(=O)[C@@]1(Cc2ccccc2)[C@H]2c3cc(C(=O)N4CCCC4)n(CCSCCO)c3C[C@H]2CN1C(=O)c1ccccc1 | inactive | inactive
COC(=O)[C@@H]1C[C@H]1[C@@H](NS(=O)(=O)c1ccccc1)c1ccccc1 | inactive | inactive
COC(=O)[C@@]1(Cc2ccc(OC)cc2)[C@H]2c3cc(C(=O)N(C)C)n(Cc4cc(C)n(C)n4)c3C[C@H]2CN1C(=O)c1ccccc1 | inactive | inactive
COCCn1c(C(=O)N2CCCC2)cc2c1C[C@H]1CN(C(=O)c3ccccc3)[C@@](Cc3ccccc3)(C(=O)OC)[C@@H]21 | inactive | inactive
Nc1ccccc1C#CCCCCO | inactive | inactive
COC(=O)[C@@]1(Cc2ccc(F)cc2)[C@H]2c3cc(C(=O)N(C)C)n(CCSCCO)c3C[C@H]2CN1C(=O)c1ccccc1 | inactive | inactive
CC(C)=C1C(=O)C(c2ccccc2)=C2CN3C(=O)N(CCc4ccccc4)C(=O)[C@]3(C)[C@H]21 | inactive | 
COC(=O)[C@@]1(Cc2ccc(OC)cc2)[C@H]2c3cc(C(=O)N4CCCC4)n(Cc4ccc(OC(F)(F)F)cc4)c3C[C@H]2CN1C(=O)c1ccccc1 | inactive | inactive
COC(=O)[C@@]1(Cc2ccc(OC)cc2)[C@H]2c3cc(C(=O)N4CCCC4)n(CCO)c3C[C@H]2CN1C(=O)c1ccccc1 | inactive | inactive
COC(=O)[C@@]1(Cc2ccc(F)cc2)[C@H]2c3cc(C(=O)N(C)C)n(CCc4ccc(O)c(O)c4)c3C[C@H]2CN1C(=O)c1ccccc1 | inactive | inactive
COC(=O)[C@@]1(Cc2ccc(OC)cc2)[C@H]2c3cc(C(=O)N(C)C)n(Cc4ccc(OC(F)(F)F)cc4)c3C[C@H]2CN1C(=O)c1ccccc1 | inactive | inactive
CCCC[C@@H]1C[C@H]1C(NC(=O)c1ccco1)c1ccccc1C(F)(F)F (stereo partly drawn) | inactive | 
Cc1cc(C(=O)N[C@H](c2ccccc2)[C@@]2(C)C[C@@H]2[C@@H](C)C(=O)Nc2ccc3ccccc3c2)no1 | inactive | inactive
CS(=O)(=O)c1ccc(CNC(=O)[C@H]2C[C@@H]2[C@H](NP(=O)(c2ccccc2)c2ccccc2)c2ccccc2)cc1 | inactive | inactive
COC(=O)[C@@]1(Cc2ccc(F)cc2)[C@H]2c3cc(C(=O)N4CCCC4)n(Cc4cc(C)n(C)n4)c3C[C@H]2CN1C(=O)c1ccccc1 | inactive | inactive
COCCn1c(C(=O)N(C)C)cc2c1C[C@H]1CN(C(=O)c3ccccc3)[C@@](Cc3ccc(F)cc3)(C(=O)OC)[C@@H]21 | inactive | 
COC(=O)[C@@]1(Cc2ccccc2)[C@H]2c3cc(C(=O)N(C)C)n(Cc4ccc(OC)c(OC)c4)c3C[C@H]2CN1C(=O)c1ccccc1 | inactive | inactive
C[Si](C)(C)C#Cc1ccccc1NC(=S)Nc1ccccc1 | inactive | 
Cc1ccc(CNC(=O)[C@H](C)[C@@H]2C[C@@]2(C)[C@@H](NC(=O)OCc2ccccc2)c2ccccc2)o1 | inactive | inactive
CCC[C@@H]1C[C@@]1(CCC)C(NP(=O)(c1ccccc1)c1ccccc1)c1ccc(Cl)cc1 (stereo partly drawn) | inactive | 
COC(=O)[C@@]1(Cc2ccc(OC)cc2)[C@H]2c3cc(C(=O)N(C)C)n(CCO)c3C[C@H]2CN1C(=O)c1ccccc1 | inactive | inactive
CCCC[C@@H]1C[C@H]1C(NS(=O)(=O)c1cccc2cccnc12)c1ccc(-c2ccccc2)cc1 (stereo partly drawn) | inactive | 
COC(=O)[C@@]1(Cc2ccc(OC)cc2)[C@H]2c3cc(C(=O)N4CCCC4)n(CCc4c[nH]c5ccccc45)c3C[C@H]2CN1C(=O)c1ccccc1 | inactive | inactive
COC(=O)[C@@]1(Cc2ccc(F)cc2)[C@H]2c3cc(C(=O)N4CCCC4)n(CCc4ccccn4)c3C[C@H]2CN1C(=O)c1ccccc1 | inactive | inactive
CCC/C=C(\CCC)C(NC(=O)c1ccco1)c1ccc(C(=O)OC)cc1 (stereo not drawn) | inactive | 
COC(=O)[C@@]1(Cc2ccc(OC)cc2)[C@H]2c3cc(C(=O)N4CCCC4)n(Cc4ccsc4Br)c3C[C@H]2CN1C(=O)c1ccccc1 | inactive | inactive
